Experimental findings from PubChem BioAssay AID431 (Sanford-Burnham Center for Chemical Genomics, 2006) are described below.

The campaign covered roughly 63,000 compounds. About 1,100 (1.7%) were called active. The sample holds actives, similar compounds and a random draw of the others, so the mix is not that of the screen. Potency and affinity values are given separately. Unmarked numbers belong to inactive results.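 The calls were made as follows: active = compounds whose percent cytotoxicity in the single-dose primary screen, scaled between solvent and toxic-drug controls, exceeds 50; inactive = the rest.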

The assay can be described thus: viability loss of HPDE-C7K cells – cell-based, fluorescence, HTS, primary screen (AID 431).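 Also: 0% = DMSO solvent wells and 100% = doxorubicin-treated wells.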 To be noted: HPDE-C7K KRASV12 cells, Alamar Blue viability, 48 h; at 10 µM; stronger effect = higher value. For orientation: Alamar Blue is a resazurin reagent that responds to reducing activity.
With `COc1cc(SC)ccc1C(=O)Nc1ccccc1C#N`, the cytotoxicity was 28.3%.

For the compound `CCOc1ccccc1Nc1nnc(SCc2ccc(C(=O)OC)o2)s1`, the cytotoxicity is 57.3% (active).

`COCCn1c(N)c(C(=O)NCC2CCCO2)c2nc3ccccc3nc21` (configuration not stated): the cytotoxicity was 15.6%.

On to `COc1ccccc1NC(=O)N1CCN(c2ccccc2F)CC1`, for which the cytotoxicity was 8%.

For the compound `CCOC(=O)c1c(C)oc2c1cc(O)c1ccccc12`, the cytotoxicity was 14%.

In the case of `Cc1c(C(=O)OCC2CCCO2)[nH]c2c1C(=O)CC(c1ccc(N(C)C)cc1)C2` (configuration not stated), the cytotoxicity is 3.2%.

For the compound `COc1cccc(C(=O)Nc2ccc(C)cc2)c1`, the cytotoxicity was 4.1%.

Consider `Nc1nncn1C(=O)c1cccs1`, for which the cytotoxicity was 9.5%.

On to `CCOc1ccc(OCC)c(NC(=O)CSc2nc3ccccc3c(=O)n2C)c1`, for which the cytotoxicity was 16.7%.

Consider `CCOC(=O)c1c(-c2ccsc2)csc1N`, for which the cytotoxicity is -5.8%.

For `Cc1ccc(C)c(C(=O)CSc2nnnn2-c2cccnc2)c1`, the cytotoxicity is 0.6%.

For the compound `COc1cc(C2Nc3cccc4cccc(c34)N2)cc(OC)c1OC(C)=O`, the cytotoxicity is 83.6% (active).

Take `COc1ccc(C2=NOC(C(=O)NCc3ccc(F)cc3)C2)cc1OC` (configuration not stated): the cytotoxicity is 58.9% (active).

On to `CCOc1ccccc1NC(=O)N1CCCC1C(=O)Nc1ccc(NC(C)=O)cc1` (configuration not stated), for which the cytotoxicity is -3.3%.

With `COCCCNc1oc(COc2ccc(Cl)cc2Cl)nc1C#N`, the cytotoxicity is 18.7%.

Consider `CCN1CCCC1CN(Cc1cc2cc(C)cc(C)c2[nH]c1=O)C(=O)Nc1ccccc1OC` (configuration not stated), for which the cytotoxicity is 20.9%.

Regarding `CC(=NC1CCCC1)c1c(C)[nH]n(-c2nc3ccccc3s2)c1=O`, the cytotoxicity was -31.1%.

For `COc1ccc(-n2nnnc2SCC(=O)c2cccc(OC)c2)cc1`, the cytotoxicity was 25.7%.

Regarding `C(=C\c1ccccc1)/CN1CCN(C(c2ccccc2)c2ccccc2)CC1`, the cytotoxicity was 2.8%.

In the case of `CC(C)(NO)/C(=N/O)c1ccc(Br)cc1`, the cytotoxicity was -3.6%.

Consider `COc1ccc(S(=O)(=O)N(CC(=O)O)Cc2ccccc2)cc1OC`, for which the cytotoxicity is 1.8%.

Turning to `CC(=O)c1ccccc1OC(=O)c1ccco1`, the cytotoxicity was -0.8%.

In the case of `COc1ccc(-c2cnc(N)nc2-c2ccc(OC)cc2O)cc1`, the cytotoxicity was -1.3%.

As to `N#CC1=C2SCC(O)(c3ccccc3)N2C(=O)CC1c1ccccc1` (configuration not stated), the cytotoxicity was 65.7% (active).

On to `CC1=Nn2c(nnc2-c2ccco2)SC1`, for which the cytotoxicity was -17.8%.

For `O=C(Nc1ccc(C(=O)Oc2ccccc2)c(O)c1)c1ccco1`, the cytotoxicity is -1.3%.

As to `Cc1ccc(C2(C)NC(=O)N(CC(=O)Nc3ccc4c(c3)OCO4)C2=O)cc1` (configuration not stated), the cytotoxicity is -4.8%.

Consider `O=S(=O)(NCc1ccccc1)c1cccc2nonc12`, for which the cytotoxicity was 4.4%.

With `COc1ccc(CCNC(=O)C2=COCCO2)cc1`, the cytotoxicity was -8.1%.

As to `Cc1cc(C(=O)N2CCN(c3ncccn3)CC2)c(C)o1`, the cytotoxicity is 6.7%.

On to `C=CCNc1nnc(SC2CC(=O)N(c3ccc(OC)cc3)C2=O)s1` (configuration not stated), for which the cytotoxicity was 77.3% (active).

For the compound `Cc1nc2c(c(=O)n1CCC1=CCCCC1)c1nc3ccccc3nc1n2/N=C/c1ccco1`, the cytotoxicity is 63.1% (active).

`COc1ccc(C(=O)O)cc1F`: the cytotoxicity was 2.5%.

Take `COc1cc(-c2c(C#N)c(N)nc3c2CCCC3)ccc1O`: the cytotoxicity was -23.5%.

Take `O=C(c1ccc(F)cc1)c1ccc(N2CCCC2)cc1`: the cytotoxicity is -11%.

On to `CCCSC1=N/C(=C\C=C\c2ccco2)C(=O)S1`, for which the cytotoxicity was 51.9% (active).

As for `CCC(CC)C1C(C#N)=C(N)Oc2n[nH]c(C)c21` (configuration not stated), the cytotoxicity is 56.7% (active).

Turning to `O=C(Cn1cnc2c(nnn2Cc2ccc(Cl)cc2)c1=O)NCC1CCCO1` (configuration not stated), the cytotoxicity was -3.4%.

Regarding `Cn1nc(-c2ccc(Cl)cc2)c2cc(C(=O)N3CCOCC3)sc21`, the cytotoxicity was 8.6%.

Regarding `CN(C)c1ccc(C(=O)c2ccc(N(C)C)c(N)c2)cc1N`, the cytotoxicity is 46%.

For the compound `CCn1ncc(C2=NOC(C(=O)NCc3ccc(OC)cc3)C2)c1C` (configuration not stated), the cytotoxicity was 23.7%.

In the case of `N#CCSc1nnc2c(Cl)cc(Cl)cn12`, the cytotoxicity is 7.2%.

For `CC(=O)N1CCc2cc(S(=O)(=O)NC(CC(C)C)C(=O)Nc3ccc4c(c3)OCCO4)ccc21` (configuration not stated), the cytotoxicity was 7.7%.

On to `C=CCn1cnc2c(c1=O)c1nc3ccccc3nc1n2Cc1ccccc1`, for which the cytotoxicity was -3.7%.

`COc1ccccc1OCc1nc2c3c(-c4ccccc4)c(-c4ccccc4)oc3ncn2n1`: the cytotoxicity is 9.1%.

For `COc1ccc(C2C3=C(CC(c4ccco4)CC3=O)Nc3ccccc3N2C(C)=O)cc1` (configuration not stated), the cytotoxicity is -5.9%.

With `CCCC(=O)Nc1ccc(Cl)c(NC(=O)c2ccco2)c1`, the cytotoxicity is 3.9%.

As to `COc1ccccc1N(CC(=O)N1CCCCCC1)S(C)(=O)=O`, the cytotoxicity is -11.5%.

On to `CCOC(=O)Oc1ccc2oc(=O)cc(C)c2c1`, for which the cytotoxicity was 10.2%.

Consider `N=c1c(C(=O)NCc2ccccc2)cc2c(=O)n3ccccc3nc2n1Cc1ccco1`, for which the cytotoxicity is 38.6%.

With `O=C(O)c1cc(S(=O)(=O)N2CCCCCC2)ccc1Cl`, the cytotoxicity was -3.9%.

For `COc1ccc(/C=N/n2c(N)nc3ccccc32)cc1OC`, the cytotoxicity is -9.4%.

Consider `COc1ccc(S(=O)(=O)N(C)CC(=O)NC2CC2)cc1`, for which the cytotoxicity is -20.5%.

As to `CCOC(=O)c1c(N)sc2c(OC)c(Br)ccc12`, the cytotoxicity was 58.8% (active).

On to `CCOC(=O)N1CCN(C(=O)CCc2nc3sc4c(c3c(=O)[nH]2)CCCC4)CC1`, for which the cytotoxicity is 4.1%.

As to `CCOC(=O)CSC1=C(C#N)C(c2ccc(F)cc2)C(C(C)=O)=C(C)N1` (configuration not stated), the cytotoxicity was -0.1%.

Turning to `O=C(Nc1sc2c(c1C(=O)O)CCCCC2)c1ccco1`, the cytotoxicity is 3.9%.

Take `C#CC(C)(C)NC(=O)c1ccccc1OC`: the cytotoxicity is -11.3%.

Take `CCOC(=O)C1CCN(C(=O)COc2ccc(Br)cc2)CC1`: the cytotoxicity was 6.3%.

For the compound `CCSc1ccccc1C(=O)Nc1cc(C)on1`, the cytotoxicity was -0.6%.

Turning to `c1ccc2c(c1)[nH]c1c(N3CCCC3)ncnc12`, the cytotoxicity was 20%.

`CCOC(=O)c1c(C)oc2c1c(C=NCc1ccccn1)c(O)c1ccccc12`: the cytotoxicity is 99.2% (active).

Regarding `CC(C)OCCCN1C(=O)c2[nH]nc(-c3ccccc3O)c2C1c1cccc(Cl)c1` (configuration not stated), the cytotoxicity is -4.9%.

For the compound `CC(C)C(=O)Nc1c2c(nc3ccccc13)N(C)CC2`, the cytotoxicity is -4%.

In the case of `Cc1ccc2[nH]c(=O)c(CN(Cc3ccc4c(c3)OCO4)Cc3nnnn3C3CCCC3)cc2c1`, the cytotoxicity was -0.4%.

As for `O=C1CC(SCc2nc3ccccc3[nH]2)C(=O)N1c1cccc(F)c1` (configuration not stated), the cytotoxicity was -0.8%.

On to `CC1CCCC(NC(=O)CSc2nnc(N)s2)C1C` (configuration not stated), for which the cytotoxicity was -4.3%.

For `Cc1ccccc1Cn1ccc(NC(=O)c2cc3nc(-c4ccco4)cc(C(F)(F)F)n3n2)n1`, the cytotoxicity was 61.3% (active).

For the compound `Cc1ccc2c(c1)nnn2C1CCN(CC(=O)Nc2ccc3c(c2)OCCO3)CC1`, the cytotoxicity was -7.5%.

On to `CCN1CCN(C2CCN(C(C)=O)CC2)CC1`, for which the cytotoxicity was 5.4%.

Consider `C=C1[C@@H](C)C2[C@H](Cc3ccccc3)NC(=O)[C@]23OC(=O)CC[C@H](O)CCC[C@H](C)C/C=C/[C@H]3[C@@H]1O` (some centres not stated), for which the cytotoxicity is 59.8% (active).

Turning to `CC(C)c1nc2sc3c(SCC(=O)NCc4ccco4)ncnc3c2c2c1CCC2`, the cytotoxicity is 7.4%.

On to `COc1ccc(NC(=O)N(CCCN(C)C)Cc2cc3cc(OC)ccc3[nH]c2=O)cc1`, for which the cytotoxicity was -3%.

As for `CC(C)N(C(=O)COc1ccc(Br)cc1Cl)C(C)C`, the cytotoxicity was -4.2%.

Take `O=C(Nc1ccc2nc[nH]c2c1)c1ccco1`: the cytotoxicity is 16.9%.

Regarding `COC(=O)C1=C(C)N(c2cccc(Cl)c2)C(=O)C1`, the cytotoxicity is -6.2%.

In the case of `Cc1cc(C)n(S(=O)(=O)Cc2ccccc2)n1`, the cytotoxicity was -3.7%.

Consider `CC(C)(C)NC(=O)Nc1ccccc1C(N)=O`, for which the cytotoxicity is -1.1%.

Take `Cn1c(=O)c2c(nc(Br)n2Cc2c(F)cccc2Cl)n(C)c1=O`: the cytotoxicity is -11.4%.

Regarding `O=C(O)c1[nH]c2ccc(Cl)cc2c1CC(=O)N1CCN(C(=O)c2ccco2)CC1`, the cytotoxicity is 3.2%.

For the compound `CCNc1sc(C(=O)c2cccs2)c(N)c1C#N`, the cytotoxicity was -11.8%.

For the compound `CCN(CC)C(=O)Oc1ccc2c(=O)c(-c3ccc(OC)cc3)c(C)oc2c1`, the cytotoxicity is 4.7%.

Regarding `Cc1cc(C)nc(SCC(=O)c2ccc(O)cc2O)n1`, the cytotoxicity was -9.3%.

In the case of `O=C(Cn1c(CN2CCCCC2)nc2ccccc2c1=O)NCc1ccco1`, the cytotoxicity was -21.9%.

With `CCOc1ccccc1NC(=O)CN(c1ccc(C)cc1)S(=O)(=O)c1c(C)noc1C`, the cytotoxicity was -7.2%.

Regarding `O=C(NCc1ccccn1)c1ccc(/C=N/O)nc1`, the cytotoxicity is 0.9%.

On to `COCCn1c(=S)[nH]c2cc(C(=O)N3CCN(c4ccccc4OC)CC3)ccc2c1=O`, for which the cytotoxicity was 6.7%.

On to `Cc1ccc2[nH]c(C)c(CN(C)C3CCN(C)CC3)c(=O)c2c1`, for which the cytotoxicity was -9.9%.

For the compound `COc1cccc(-c2nc(-c3ccc(NC(=O)c4cccnc4)cc3)no2)c1`, the cytotoxicity was 44.3%.

For `COc1ccccc1-c1nn2c(-c3ccccc3Cl)nnc2s1`, the cytotoxicity was -7.7%.

`COC(=O)C(NC(C)=O)(Nc1ccccc1)C(=O)OC`: the cytotoxicity is 27.5%.

As for `CCOC(=O)CSc1nc2cc(OCC)ccc2cc1C#N`, the cytotoxicity was 56.4% (active).

Consider `COc1ccc(Cl)c(S(=O)(=O)N2CCCC2)c1`, for which the cytotoxicity was -3.5%.

`O=C1CC(c2cccs2)c2cc3c(cc2N1)OCCO3` (configuration not stated): the cytotoxicity is 2.9%.

Consider `CCOc1ccc(-c2n[nH]c(C)c2-c2ccccc2OC)c(O)c1`, for which the cytotoxicity is -3.5%.

For the compound `O=C(COCCOCC(=O)N(c1ccccn1)C1CCCCC1)N(c1ccccn1)C1CCCCC1`, the cytotoxicity is -24%.

For `COc1ccc(C(=O)Nn2c(SCC(=O)NCC3CCCO3)nc3ccccc3c2=O)cc1` (configuration not stated), the cytotoxicity is -11%.
